Test results as given in PubChem BioAssay (NCI).
About 83,000 compounds went through this panel and 20% of them were active in at least one assay; those are over-represented in the sample as a whole.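 Each cell line was grown in a 96-well plate and treated with one concentration of compound for 48 hours. Values below 10 were considered active.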 Active and inactive are the calls of the source.

What was measured:
Assay in all cases: NCI-60 one-dose screen, 48 h (100 = growth as untreated, 0 = no growth, -100 = all killed)
Conditions in all cases: 10 µM unless noted
SR leukemia = tested on: SR leukemia
RPMI-8226 leukemia = tested on: RPMI-8226 leukemia
OVCAR-8 ovarian = tested on: OVCAR-8 ovarian
OVCAR-5 ovarian = tested on: OVCAR-5 ovarian
OVCAR-4 ovarian = tested on: OVCAR-4 ovarian
SK-OV-3 ovarian = tested on: SK-OV-3 ovarian
IGROV1 ovarian = tested on: IGROV1 ovarian
OVCAR-3 ovarian = tested on: OVCAR-3 ovarian
HS 578T breast = tested on: HS 578T breast
NCI/ADR-RES ovarian = tested on: NCI/ADR-RES ovarian

Measured: growth

O=C(Nc1cc(Cl)ccc1O)c1ccc(Nc2ccnc(C(F)(F)F)c2)cc1
active: RPMI-8226 leukemia -6.66%
inactive: SR leukemia 23.7% | OVCAR-8 ovarian 51.8% | OVCAR-5 ovarian 86.4% | OVCAR-4 ovarian 43.3% | SK-OV-3 ovarian 64.1% | IGROV1 ovarian 36% | OVCAR-3 ovarian 14.3% | HS 578T breast 49.9% | NCI/ADR-RES ovarian 35.1%

COc1ccc(-c2nn(-c3ccccc3)cc2/C=C2/SC(=S)N(C)C2=O)cc1
active: OVCAR-4 ovarian -24%
inactive: SR leukemia 29.3% | RPMI-8226 leukemia 89.8% | OVCAR-8 ovarian 49.8% | OVCAR-5 ovarian 76.3% | SK-OV-3 ovarian 90.8% | IGROV1 ovarian 33.3% | OVCAR-3 ovarian 53% | HS 578T breast 39.3% | NCI/ADR-RES ovarian 74.5%

CCOC(=O)c1[nH]c(=O)c2c(C)nc(-c3ccccc3)cc2c1O
inactive: SR leukemia 97% | RPMI-8226 leukemia 93.8% | OVCAR-8 ovarian 109% | OVCAR-5 ovarian 106% | OVCAR-4 ovarian 117% | SK-OV-3 ovarian 108% | OVCAR-3 ovarian 105% | HS 578T breast 98.4% | NCI/ADR-RES ovarian 103%
active: IGROV1 ovarian 1.43%

CN1CCN(C(=O)OCc2ccc3c(Cl)cc(Cl)c(O)c3n2)CC1
inactive: SR leukemia 14% | RPMI-8226 leukemia 42% | OVCAR-8 ovarian 45.1% | OVCAR-5 ovarian 106% | OVCAR-4 ovarian 46.8% | SK-OV-3 ovarian 88.7% | IGROV1 ovarian 56.6% | OVCAR-3 ovarian 50.9% | HS 578T breast 80.2% | NCI/ADR-RES ovarian 15%

CN(Cc1ccc(C(F)(F)F)cc1)CC(O)C(=O)Nc1ccc(Cl)cc1 (stereo not given)
active: SR leukemia -31.3% | RPMI-8226 leukemia -33.7% | OVCAR-8 ovarian 6.23% | IGROV1 ovarian 0.563% | OVCAR-3 ovarian -40.7%
inactive: OVCAR-5 ovarian 27.9% | OVCAR-4 ovarian 15.6% | SK-OV-3 ovarian 70.7% | HS 578T breast 51.7% | NCI/ADR-RES ovarian 39.3%

CCCCCOc1ccc(C(=O)/C(Br)=C/C(=O)O)cc1
inactive: SR leukemia 91.9% | RPMI-8226 leukemia 77.8% | OVCAR-8 ovarian 114% | OVCAR-5 ovarian 108% | OVCAR-4 ovarian 105% | SK-OV-3 ovarian 109% | IGROV1 ovarian 85.6% | OVCAR-3 ovarian 100% | HS 578T breast 102% | NCI/ADR-RES ovarian 95%

N#CCSc1nnc2n(Cc3ccccc3)c(=O)c3c4c(sc3n12)CCCC4
inactive: SR leukemia 94.8% | OVCAR-8 ovarian 95.1% | OVCAR-5 ovarian 92.2% | OVCAR-4 ovarian 101% | SK-OV-3 ovarian 107% | IGROV1 ovarian 74.2% | OVCAR-3 ovarian 98.5% | HS 578T breast 95.3% | NCI/ADR-RES ovarian 91%
active: RPMI-8226 leukemia -61.3%

Cc1ccc(-c2nc3nc(-c4ccccc4)nc(N4CCNCC4)c3o2)cc1
active: SR leukemia -43% | RPMI-8226 leukemia -61.5% | OVCAR-8 ovarian -73.8% | OVCAR-5 ovarian -89.8% | OVCAR-4 ovarian -82% | SK-OV-3 ovarian -99.6% | IGROV1 ovarian -76.7% | OVCAR-3 ovarian -89.7% | HS 578T breast -51.4% | NCI/ADR-RES ovarian -58.1%

C/C(Nc1ccc(Cl)c(Cl)c1)=C1\CCOC1=O
inactive: SR leukemia 83.6% | RPMI-8226 leukemia 61.3% | OVCAR-8 ovarian 102% | OVCAR-5 ovarian 87.5% | OVCAR-4 ovarian 72.4% | SK-OV-3 ovarian 121% | IGROV1 ovarian 83.8% | OVCAR-3 ovarian 100% | HS 578T breast 98% | NCI/ADR-RES ovarian 86.7%

C=CCn1c(SCC(=O)Nc2ccc(C(=O)/C=C/c3ccc(Cl)cc3)cc2)nnc1-c1cc(-c2ccc(S(N)(=O)=O)cc2)nc2ccccc12
inactive: SR leukemia 79.5% | OVCAR-8 ovarian 55.5% | OVCAR-5 ovarian 96.7% | OVCAR-4 ovarian 90.2% | SK-OV-3 ovarian 93.7% | IGROV1 ovarian 87.7% | OVCAR-3 ovarian 82.8% | HS 578T breast 98.2% | NCI/ADR-RES ovarian 100%
active: RPMI-8226 leukemia 5.47%

C#Cc1ccc(NC(=O)c2ccc(/C=C/C(=O)c3nccn3C)cc2)cc1
active: SR leukemia -18.8% | RPMI-8226 leukemia -25.9% | OVCAR-8 ovarian 5.61% | OVCAR-5 ovarian -61.6% | OVCAR-4 ovarian 9.83% | IGROV1 ovarian -37.3% | OVCAR-3 ovarian -86% | NCI/ADR-RES ovarian -7.85%
inactive: SK-OV-3 ovarian 18.7% | HS 578T breast 33.1%

CCCCCCCCCCCCCCCCCCOc1ccccc1CC(=O)OCC[N+]1(C)CCCC1
inactive: SR leukemia 17.8% | RPMI-8226 leukemia 21.6% | OVCAR-8 ovarian 11.9% | OVCAR-5 ovarian 37.3% | OVCAR-4 ovarian 27.9% | SK-OV-3 ovarian 94.1% | OVCAR-3 ovarian 22.3% | HS 578T breast 30.3% | NCI/ADR-RES ovarian 82.3%
active: IGROV1 ovarian -58%

O=C(Cn1c(=O)sc2ccccc21)NNS(=O)(=O)c1ccccc1[N+](=O)[O-]
inactive: SR leukemia 96% | RPMI-8226 leukemia 98.4% | OVCAR-8 ovarian 99.4% | OVCAR-5 ovarian 100% | OVCAR-4 ovarian 117% | SK-OV-3 ovarian 103% | IGROV1 ovarian 102% | OVCAR-3 ovarian 99.3% | HS 578T breast 103% | NCI/ADR-RES ovarian 103%

COc1cc(CNS(=O)(=O)c2ccc(C)cc2)ccc1OCc1cn(-c2ccc(F)cc2)nn1
inactive: SR leukemia 78.9% | RPMI-8226 leukemia 61.1% | OVCAR-8 ovarian 95.5% | OVCAR-5 ovarian 102% | OVCAR-4 ovarian 72.2% | SK-OV-3 ovarian 85.2% | IGROV1 ovarian 94.1% | OVCAR-3 ovarian 91.1% | HS 578T breast 97.8% | NCI/ADR-RES ovarian 85.8%

O=C1Nc2ccc(Br)cc2/C1=N/c1n[nH]c(=S)s1
inactive: SR leukemia 83.5% | RPMI-8226 leukemia 103% | OVCAR-8 ovarian 95% | OVCAR-5 ovarian 110% | OVCAR-4 ovarian 108% | SK-OV-3 ovarian 93.2% | IGROV1 ovarian 105% | OVCAR-3 ovarian 104% | HS 578T breast 93.9% | NCI/ADR-RES ovarian 95.7%

c1cc2[nH]ncc2cc1-c1nc2ccc3[nH]ncc3c2c2c1CCCC2
inactive: RPMI-8226 leukemia 19.8% | OVCAR-8 ovarian 17.4% | OVCAR-5 ovarian 32.5% | OVCAR-4 ovarian 39.9% | OVCAR-3 ovarian 28% | NCI/ADR-RES ovarian 26.6%
active: SR leukemia -13.7% | SK-OV-3 ovarian -25.1% | IGROV1 ovarian 8.59% | HS 578T breast 6.02%

CCN(c1ccc(Cl)cc1)c1nc(-c2ccc([N+](=O)[O-])cc2)cs1
inactive: SR leukemia 83.4% | RPMI-8226 leukemia 91.5% | OVCAR-8 ovarian 103% | OVCAR-5 ovarian 103% | OVCAR-4 ovarian 92.7% | SK-OV-3 ovarian 95.7% | IGROV1 ovarian 73% | OVCAR-3 ovarian 102% | HS 578T breast 87% | NCI/ADR-RES ovarian 101%

COc1cc(C(=O)n2nc(N3CCN(C)CC3)c3cc(N)ccc32)cc(OC)c1OC
active: OVCAR-3 ovarian 4.26%
inactive: SR leukemia 13.3% | RPMI-8226 leukemia 33.3% | OVCAR-8 ovarian 30.3% | OVCAR-5 ovarian 50.4% | OVCAR-4 ovarian 49.7% | SK-OV-3 ovarian 28.1% | IGROV1 ovarian 32.5% | HS 578T breast 44.5% | NCI/ADR-RES ovarian 67.9%

O=C(NCCCN1CCOCC1)c1cccc(N2C(=O)/C(=C/c3ccc(F)cc3)SC2=S)c1
inactive: SR leukemia 98.9% | RPMI-8226 leukemia 102% | OVCAR-8 ovarian 100% | OVCAR-5 ovarian 104% | OVCAR-4 ovarian 93.8% | SK-OV-3 ovarian 108% | IGROV1 ovarian 90.7% | OVCAR-3 ovarian 99.5% | HS 578T breast 82.2% | NCI/ADR-RES ovarian 98.5%

O=C(O)CCCN1C(=O)/C(=C/C(Cl)=C/c2ccccc2)SC1=S
active: RPMI-8226 leukemia -13.1% | IGROV1 ovarian 7.37% | NCI/ADR-RES ovarian 3.81%
inactive: SR leukemia 13% | OVCAR-8 ovarian 19.1% | OVCAR-5 ovarian 59% | OVCAR-4 ovarian 46.8% | SK-OV-3 ovarian 110% | OVCAR-3 ovarian 13.6% | HS 578T breast 31.6%

O=C(/C=C/c1cccs1)c1ccc(Cl)nc1
inactive: SR leukemia 82.5% | OVCAR-8 ovarian 99.3% | OVCAR-5 ovarian 103% | OVCAR-4 ovarian 104% | SK-OV-3 ovarian 95.7% | IGROV1 ovarian 107% | OVCAR-3 ovarian 116% | HS 578T breast 105% | NCI/ADR-RES ovarian 108%
active: RPMI-8226 leukemia 4.19%

O=S(=O)(NCCNc1cc(-c2c(-c3cccc(O)c3)nc3sccn23)ccn1)c1ccc(C(F)(F)F)cc1
inactive: SR leukemia 19.6% | RPMI-8226 leukemia 30.3% | OVCAR-8 ovarian 28.4% | OVCAR-5 ovarian 93.5% | OVCAR-4 ovarian 22.1% | SK-OV-3 ovarian 45.4% | IGROV1 ovarian 36.4% | OVCAR-3 ovarian 37.1% | HS 578T breast 42.8% | NCI/ADR-RES ovarian 58%

N#Cc1c(-c2ccc(Cl)cc2)nc(NN=Cc2cccc(O)c2)nc1N1CCOCC1
active: SR leukemia 4.7%
inactive: RPMI-8226 leukemia 37.4% | OVCAR-8 ovarian 65.4% | OVCAR-5 ovarian 97.4% | OVCAR-4 ovarian 72.4% | SK-OV-3 ovarian 98% | IGROV1 ovarian 64.9% | OVCAR-3 ovarian 77.7% | HS 578T breast 89.4% | NCI/ADR-RES ovarian 64.9%

COC(=O)c1c2c(c(C)[n+]([O-])c1C)C(=O)C=C(NCc1ccc(Br)cc1)C2=O
active: SR leukemia 1.3% | RPMI-8226 leukemia -28.3% | OVCAR-8 ovarian 1.05% | OVCAR-5 ovarian -82.8% | OVCAR-4 ovarian -92.8% | SK-OV-3 ovarian -10.7% | IGROV1 ovarian -53.4% | OVCAR-3 ovarian -73.4% | HS 578T breast -7.62% | NCI/ADR-RES ovarian -8.51%

COc1cc(N2C(=O)[C@H](O)C2c2ccc(SC)cc2)cc(OC)c1OC (stereo not given in full)
inactive: OVCAR-5 ovarian 80.3% | OVCAR-4 ovarian 56.5% | IGROV1 ovarian 31.4% | HS 578T breast 34.9% | NCI/ADR-RES ovarian 14.2%
active: SR leukemia 3.99% | RPMI-8226 leukemia 9.69% | OVCAR-8 ovarian 6.99% | SK-OV-3 ovarian 3.02% | OVCAR-3 ovarian -11.9%

COc1ccccc1NC(=O)Cn1cc(CN2CCN(c3ccnc4cc(Cl)ccc34)CC2)nn1
inactive: SR leukemia 92.1% | RPMI-8226 leukemia 50.9% | OVCAR-8 ovarian 93.4% | OVCAR-5 ovarian 82.9% | OVCAR-4 ovarian 94.1% | SK-OV-3 ovarian 86.6% | IGROV1 ovarian 90.6% | OVCAR-3 ovarian 101% | HS 578T breast 88.5% | NCI/ADR-RES ovarian 91.5%

O=C(COc1ccc(-c2nc3ccccc3[nH]2)cc1)N=Nc1c(O)[nH]c2ccc(Cl)cc12
inactive: SR leukemia 11.2% | RPMI-8226 leukemia 57.4% | OVCAR-8 ovarian 11.9% | OVCAR-5 ovarian 104% | OVCAR-4 ovarian 60.7% | SK-OV-3 ovarian 103% | IGROV1 ovarian 88% | OVCAR-3 ovarian 63.7% | HS 578T breast 72.4% | NCI/ADR-RES ovarian 107%
